Only some compounds are listed: those with a hit (about 4.8% of all), similar ones and a draw of the others.
STAT1 act – STAT1 signaling activators, primary screen, cell-based, HTS, luciferase reporter; NIH 3T3 STAT1-luciferase reporter, IFN-gamma, luminescence; 100% = IFN-gamma alone, no compound; 2.6% of 200,000 active; AID 932, 2007; activation (% of control), % at 5.5 µM;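 active = activation above the screen-wide mean activation plus 3 SD, cut at about 130% in these data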;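 note: raw ratio to IFN-gamma control signal so 100% means no change and 0% no light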
APP 5'UTR act – activators of APP 5'UTR luciferase reporter, primary screen, SH-SY5Y cells; SH-SY5Y APP 5'UTR luciferase reporter, luminescence; zero percent = DMSO vehicle wells; activation, % at 2 µM; 1% of 190,000 active;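 active = activation above a set limit, based on mean plus 3 SD of controls, cut at about 140% in these data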
APP 5UTR inh – inhibitors of APP translation via 5'UTR reporter, primary screen, APP 5'UTR luciferase, SH-SY5Y cells | SH-SY5Y APP 5'UTR-luciferase reporter, luminescence | inhibition, % at 2 µM | 0.82% of 190,000 active;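 active = inhibition above a set limit, derived from the sample mean plus 3 SD, cut at about 45% in these data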
Hsp70 act – Hsp70 transcriptional activators, primary screen, cell-based, HeLa, Hsp70 promoter luciferase, luminescence, 10 µM | HeLa Hsp70 promoter luciferase reporter; scaled: vehicle 0, proteasome-inhibitor control 100% | activation, % at 10 µM | 0.04% of 200,000 active;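 active = activation above the mean across all tested compounds plus 3 SD, cutoff set per campaign, cut at about 5.5% in these data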;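 note: 100% = MG132 at 30 µM as the positive control and 0% = DMSO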
NF-kB expr up – activators of NF-kB expression in neurons, primary screen, cell-based, HTS. human neuronal cells, NF-kB reporter expression; stronger effect = higher value. fold change at 12.5 µM. 1.6% of 190,000 active. AID 1239, 2008; in the data active = fold change above about 3.3
Wee1 stabilizer – Wee1 degradation inhibitors, primary screen, cell-based, HeLa, Wee1K328M-luciferase, luminescence. AID 1321, 2008. HeLa Luc-Wee1K328M stability; 100% = proteasome inhibitor MG132 effect. 1.2% of 220,000 active. Wee1-like protein kinase (Homo sapiens), P30291. reporter increase, % at 5 µM;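 active = activation above the mean of all tested compounds plus 3 SD, set per screening run, cut at about 8.8% in these data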;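 note: cells exposed to compound for 20 h before luminescence read; 0% = DMSO alone and 100% = MG132 at 30 µM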
Target sequence (P30291 whole entry K328M): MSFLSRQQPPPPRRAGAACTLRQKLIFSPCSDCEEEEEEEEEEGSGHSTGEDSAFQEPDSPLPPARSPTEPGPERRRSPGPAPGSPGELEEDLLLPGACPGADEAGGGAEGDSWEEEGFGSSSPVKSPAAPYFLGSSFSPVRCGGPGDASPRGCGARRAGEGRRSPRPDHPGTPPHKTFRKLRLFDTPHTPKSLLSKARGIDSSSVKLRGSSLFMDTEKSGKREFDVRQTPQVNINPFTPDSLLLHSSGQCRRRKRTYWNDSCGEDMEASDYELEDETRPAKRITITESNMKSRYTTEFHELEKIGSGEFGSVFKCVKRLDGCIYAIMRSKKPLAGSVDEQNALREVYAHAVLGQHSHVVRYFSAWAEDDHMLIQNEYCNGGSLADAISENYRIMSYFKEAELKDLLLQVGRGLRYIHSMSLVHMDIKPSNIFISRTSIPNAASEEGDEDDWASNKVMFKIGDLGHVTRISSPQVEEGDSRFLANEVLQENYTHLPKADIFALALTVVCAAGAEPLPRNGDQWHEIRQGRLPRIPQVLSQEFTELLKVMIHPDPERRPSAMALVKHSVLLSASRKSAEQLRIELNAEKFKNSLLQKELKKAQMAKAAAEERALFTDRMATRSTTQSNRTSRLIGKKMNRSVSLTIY
Starred values were filed as active, the others as inactive; . = not tested or not shown.

SMILES | STAT1 act | APP 5'UTR act | APP 5UTR inh | Hsp70 act | NF-kB expr up | Wee1 stabilizer
Cc1cccc(N2C(=O)CC(Cn3nc(C)cc3C)C2=O)c1 (centres undefined) | . | . | . | . | . | 2
CC(C)(C)c1ccc(C(=O)N2CCCC2)s1 | . | . | . | . | . | -2
Cc1c(C(=O)OCC(C)C)[nH]c2c1C(=O)CC(c1ccco1)C2 (centres undefined) | 102 | -96 | 96* | 1 | 2.9 | 0
O=C(NCc1cccs1)c1ccc(N2CCCC2=O)cc1 | 106 | -4 | 4 | 0 | 1.4 | -1
CCOc1c(N2CCOCC2)c(=O)c1=O | . | . | . | . | . | 0
Cc1ccc(OCC(=O)NC(=S)Nc2ccc(Br)cn2)cc1C | 99 | 23 | -23 | 0 | 1 | -4
Cc1cccc(NC(=S)NC(=O)/C=C/c2ccco2)c1 | 105 | -62 | 62* | 0 | 1.9 | 6
Cc1ccc(C(C)C)c(OCc2ccc(C(=O)N/N=C/c3ccc(O)c(O)c3)cc2)c1 | 100 | -50 | 50* | -1 | 1.2 | 1
N#C/C(=C\c1ccc(C#N)cc1)C(=O)c1ccccc1 | . | . | . | . | . | -1
CC(=O)c1ccc(-c2nc3ccccc3n2C)o1 | 130* | 40 | -40 | 0 | 2.2 | -1
COC(=O)c1ccsc1NC(=O)c1ccccc1 | 109 | -12 | 12 | 0 | 1.1 | -3
O=C(Cn1cnc2c(nnn2-c2ccccc2)c1=O)NCc1ccc(F)cc1 | 104 | 12 | -12 | 0 | 0.82 | 0
Cn1c(=O)c2[nH]c(CN(Cc3ccccc3)Cc3ccccc3)nc2n(C)c1=O | 95 | 29 | -29 | 0 | 1.4 | -2
NC(=O)c1ccsc1NC(=O)c1ccc(N2CCCC2=O)cc1 | 90 | 175* | -175 | 0 | 1.2 | 4
COc1ccc(OC)c(NC(=O)[C@H]2CC=CC[C@H]2C(=O)O)c1 | 99 | 1 | -1 | 0 | 1.2 | -2
CC1CCC/C(=N/Nc2nc3ccccc3s2)C1 (centres undefined) | 138* | 140* | -140 | 0 | 1.3 | 2
Cc1cccc(NC(=S)NC(NC(=O)c2ccco2)C(Cl)(Cl)Cl)c1 (centres undefined) | 93 | -58 | 58* | 0 | 1.5 | 0
Cc1oc(-c2nc3ccccc3n2C)cc1C(=O)c1ccccc1 | 64 | 190* | -190 | -1 | 2.6 | 3
CC(=O)N1CCOCCOCCN(C(C)=O)CCOCC1 | 107 | 8 | -8 | 0 | 1.1 | 11*
O=C(c1ccc(Cl)cc1[N+](=O)[O-])N1CCN(c2ccccn2)CC1 | 96 | -9 | 9 | 0 | 1.1 | 9.3*
COc1cc(OC)c(-c2nc3cnccc3n2C)cc1OC | 105 | -3 | 3 | 0 | 1 | -1
COc1cc(NS(=O)(=O)c2ccc(OC)c(OC)c2)cc(OC)c1 | 96 | 0 | 0 | 0 | 0.91 | -2
COc1ccc(CCNC(=O)NC2CCCCC2)cc1OC | 103 | -7 | 7 | 0 | 0.92 | 0
COc1ccc(-n2c(=O)cc(N3CCOCC3)[nH]c2=O)cc1 | 100 | 13 | -13 | 0 | 1.3 | 4
CN(C)S(=O)(=O)c1cccc(COC(=O)c2ccc3c(c2)OCO3)c1 | 87 | 16 | -16 | 0 | 1.2 | 1
SMILES | STAT1 act | APP 5'UTR act | APP 5UTR inh | Hsp70 act | NF-kB expr up | Wee1 stabilizer
CN(C)CCCNc1cc(C(C)(C)C)nc2c(-c3ccc(Cl)cc3)cnn12 | . | . | . | . | . | 2
CSC(=S)N/N=C(\C)c1ccccc1 | 109 | -3 | 3 | 0 | 5.9* | -4
Cc1cccc(C(=O)N/N=C/c2ccccn2)c1 | 136* | 22 | -22 | 0 | 1.7 | -2
O=C(NCCCn1ccnc1)c1ccc(S(=O)(=O)N2CCCCCC2)cc1 | 102 | -1 | 1 | 0 | 1.1 | -1
CCS(=O)(=O)Nc1cccc(C2=NN(S(=O)(=O)c3ccccc3)C(c3cccs3)C2)c1 (centres undefined) | 96 | -18 | 18 | 0 | 0.96 | -1
COc1ccc(/C=N/NC(=O)Nc2nonc2N)cc1 | 130* | 6 | -6 | 0 | 1.3 | -1
CC(=O)NC(=S)Nc1sc2c(c1C(N)=O)CCC(C)C2 (centres undefined) | 132* | 65 | -65 | 0 | 3.5* | 0
NC(=O)c1ccsc1NC(=O)c1ccc2c(c1)CCCC2 | 139* | 180* | -180 | 0 | 8.2* | 0
Cc1csc2ncc(C(=O)NCc3ccco3)c(=O)n12 | 99 | 7 | -7 | 0 | 1.2 | 1
CN(C)c1cccc(/C=C(\C#N)c2ccccc2)c1 | . | . | . | . | . | 10.0*
CCOC(=O)c1[nH]c2c(c1C)C(=O)CC(c1ccc(OC)c(OC)c1)C2 (centres undefined) | 91 | -44 | 44 | 0 | 1.1 | 2
Cc1cc(C(=O)N/N=C/c2cc(N=Nc3ccccc3)ccc2O)n[nH]1 | 97 | -50 | 50* | 0 | 0.98 | 5
Cc1ccc2nc(C(C)O)[nH]c2c1 (centres undefined) | 92 | -2 | 2 | 0 | 1.2 | 9.5*
Cc1cc(C(=O)N/N=C/c2ccc(-c3cccc(Br)c3)o2)n[nH]1 | . | . | . | . | . | 10*
COc1ccc(/C=N/Nc2nncc3ccccc23)cc1 | 120 | 188* | -188 | 0 | 3.1 | 4
CN(C)c1ccc(/C=C/c2ccncc2)cc1 | 127 | 30 | -30 | 0 | 2.5 | 5
COc1ccccc1/C=N/Nc1cc(N(C)C)nc(N(C)C)n1 | 91 | 2 | -2 | 0 | 1.1 | 1
Cn1cc(C(=O)c2ccccc2)cc1-c1nc2ccccc2n1C | 94 | -2 | 2 | 0 | 0.78 | 2
CCc1nccn1-c1cc(C(C)(C)C)nc2c(-c3ccc(Cl)cc3)cnn12 | 114 | 7 | -7 | 0 | 0.94 | 2
Cn1c(-c2ccc(Br)o2)nc2ccccc21 | 140* | 135 | -135 | 0 | 4.5* | 3
COC(=O)c1c(/N=C/N(C)C)sc2c1CCN(c1ncc(C(F)(F)F)cc1Cl)C2 | 106 | 10 | -10 | 0 | 1.2 | -5
CSc1ccccc1-c1nnc(-c2ccc(C)cc2)o1 | 146* | 80 | -80 | 1 | 5* | 0
Cn1c(Sc2nc3ccccc3n2C)nc2ccccc21 | 92 | 16 | -16 | 0 | 1.1 | -2
O=C(c1ccccc1-c1ccccc1)N1CCN(c2ccccn2)CC1 | 98 | -46 | 46* | -1 | 0.96 | 4
CSc1nc2ccccc2cc1/C=C(\C#N)c1ccccc1 | 86 | 4 | -4 | 0 | 1.1 | -2
Cc1cc(C(=O)N/N=C/c2ccc(-c3cccc(Cl)c3Cl)o2)n[nH]1 | 100 | 3 | -3 | 0 | 1.4 | 0
CC(C)(C)NC(=O)/C(=C\c1ccc(Br)cc1)NC(=O)c1cccs1 | 101 | -9 | 9 | 0 | 0.97 | 3
COc1ccc(OC)c(C2CC(=O)c3c([nH]c(C(=O)OC(C)C)c3C)C2)c1 (centres undefined) | 110 | -95 | 95* | 0 | 2.2 | 2

High-throughput results (PubChem)
